Screens (PubChem)
In the library only some 4.6% were active in any assay of this set; here they are far more common.
TRHR enhancer: allosterically enhances the human TRH receptor | 360,000 compounds, 0.66% hits | TRHR cells, fluo-8 calcium fluorescence, EC20 TRH enhancement | AID 493056 | enhancement, % at 2 µM; in the data active = enhancement above about 30%; also: 0% is about no effect
Target sequence (P34981 whole entry, looked up): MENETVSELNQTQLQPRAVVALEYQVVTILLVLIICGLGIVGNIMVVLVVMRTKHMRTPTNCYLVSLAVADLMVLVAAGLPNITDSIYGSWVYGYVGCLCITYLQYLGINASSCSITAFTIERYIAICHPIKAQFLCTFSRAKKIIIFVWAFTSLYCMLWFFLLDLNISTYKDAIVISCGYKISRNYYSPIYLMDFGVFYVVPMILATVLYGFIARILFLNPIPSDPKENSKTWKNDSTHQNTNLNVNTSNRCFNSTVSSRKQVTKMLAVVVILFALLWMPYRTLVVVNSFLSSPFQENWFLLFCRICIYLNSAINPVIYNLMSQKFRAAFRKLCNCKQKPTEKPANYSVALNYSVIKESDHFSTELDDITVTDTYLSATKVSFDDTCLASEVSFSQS
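Enhancer read-out: after compound pinning and an initial kinetic agonist-mode read, an EC20 of TRH (10 nM final) was injected and fluo-8 calcium signal (Ex 480/Em 530) followed at 1 s/cycle for 100 cycles in TRHR-expressing cells.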
TRHR ag: TRH receptor (human) agonism. 360,000 compounds, 0.18% hits. activation, % at 2 µM. TRHR cells, calcium flux fluo-8, FDSS agonist mode. P34981. AID 493084; also: 0% is about no effect
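Fluo-8-loaded TRHR cells; 10 s baseline, compound added, kinetic Ca2+ fluorescence read 1/s, agonist mode.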
D1 antag: antagonists of human D1 dopamine receptor. HEK293 TREx D1 cells, calcium flux, dopamine EC80; hits give low values. activity change, negative = inhibition, % at 10 µM. 360,000 compounds, 3.2% hits. AID 504652; in the data active = activity change below about -30%; also: % is scaled to controls: 0 for no effect and ±100 for the full control effect
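Compound effects on dopamine-evoked calcium signalling were measured in tetracycline-induced HEK293 Trex D1 cells. Dopamine at EC80 followed a 180 s compound pre-read, and fluorescence was tracked kinetically for 180 s more.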
D1 agonist: human D1 receptor agonism; P21728; HEK293 T-REx D1 cells, calcium flux, agonist mode; activation, % at 2 µM; 360,000 compounds, 1% hits; also: 0% is about no effect
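Inducible HEK293 T-REx D1 cells, force-coupled to calcium signalling, were plated at 4000 cells/well with tetracycline and held overnight at 30 C. After no-wash calcium dye loading, compound-evoked calcium rise over 180 s flagged agonists.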
D1 PAM: potentiators of human D1 dopamine receptor; P21728; HEK293 TREx D1 cells, calcium flux, dopamine EC20 potentiation; potentiation, % at 10 µM; 360,000 compounds, 0.036% hits; in the data active = potentiation above about 30%; also: 0% is about no effect
* marks the source's active call; other numbers are inactive results. Rule as the data show it, unless noted: active = activation above about 30%; inactive = the rest.

How did COc1ccc(CCNC(=O)CN2C(=O)COc3ccc(S(=O)(=O)N4CCOCC4)cc32)cc1OC do in these assays?
TRHR enhancer: -1; TRHR ag: 0; D1 antag: -52*; D1 agonist: 2; D1 PAM: -2

Results for CC(C)(CO)NCc1ccccc1OCC(=O)Nc1ccccc1 ?
TRHR enhancer: -3; TRHR ag: 0; D1 antag: -18; D1 agonist: 6; D1 PAM: -4

Results for CCC1Cc2c(nc(N)c3c(N)nc(N4CCCCC4)c(C#N)c23)O1 (configuration not stated) ?
TRHR enhancer: -14; TRHR ag: 0; D1 antag: -31*; D1 agonist: 0; D1 PAM: -5

What do the screens show for `CCOC(=O)c1cc(S(=O)(=O)Nc2ccc(C)cc2Cl)[nH]n1`?
TRHR enhancer: -1; TRHR ag: 0; D1 antag: 0; D1 agonist: 2; D1 PAM: 1

Results for CSc1ccc(Cn2nnc(C(=O)NCc3ccccc3)c2N)cc1 ?
TRHR enhancer: -4; TRHR ag: 3; D1 antag: -4; D1 agonist: 49*; D1 PAM: 7

Results for O=C(CSc1ccccc1C(=O)O)NC1CCCCCC1 ?
TRHR enhancer: -2; TRHR ag: 0; D1 antag: -39*; D1 agonist: 2; D1 PAM: -5

What do the screens show for `Cc1ccccc1-c1nc2cc(NC(=O)COc3ccc(F)cc3)ccc2o1`?
TRHR enhancer: 1; TRHR ag: 1; D1 antag: -5; D1 agonist: 8; D1 PAM: -2

What do the screens show for `CC(C)C[C@H](NC(=O)OC(C)(C)C)c1nnc(SCc2cccc(F)c2)o1`?
TRHR enhancer: 4; TRHR ag: 0; D1 antag: -13; D1 agonist: 31*; D1 PAM: 6

Results for O=C(NC1CCN(Cc2ccc(Cl)cc2)CC1)c1cn(-c2ccccc2)nc1-c1cccnc1 ?
TRHR enhancer: 7; TRHR ag: 1; D1 antag: -50*; D1 agonist: 2

Results for Cc1cc(OCc2cc(C(=O)N(C)C3CCOCC3)no2)cc(C)c1Cl ?
TRHR enhancer: 0; TRHR ag: 0; D1 antag: -6; D1 agonist: 15; D1 PAM: -5

What do the screens show for `CC(C)CN1C(=O)c2ccc(NC(=O)c3cccs3)cc2C1=O`?
TRHR enhancer: 38*; TRHR ag: 1; D1 antag: -15; D1 agonist: 2; D1 PAM: -9

Results for COc1cc(OC)c(OC)cc1CCC(C)NCCC(c1ccccc1)c1ccccc1 (configuration not stated) ?
TRHR enhancer: -2; TRHR ag: 7; D1 antag: -15; D1 agonist: 78*; D1 PAM: -7

How did CCOCCCNC(=O)C(Cc1ccccc1)NS(=O)(=O)c1ccc2c(c1)c(=O)n(C)c(=O)n2C (configuration not stated) do in these assays?
TRHR enhancer: 7; TRHR ag: 0; D1 antag: -2; D1 agonist: -4; D1 PAM: -1

How did COc1ccc(NC(=O)C(C)N2Cc3ccccc3C2=O)cc1OC (configuration not stated) do in these assays?
TRHR enhancer: 12; TRHR ag: 0; D1 antag: -1; D1 agonist: 0; D1 PAM: -1

Results for COCCCNC(=O)CCCn1c(=O)c2cccn2c2cccnc21 ?
TRHR enhancer: 0; TRHR ag: -1; D1 antag: -7; D1 agonist: 1; D1 PAM: -3

What do the screens show for `COc1cccc(C(=O)Nc2ccc(Cl)c(-c3nc4ccccc4[nH]3)c2)c1`?
TRHR enhancer: -7; TRHR ag: -1; D1 antag: -5; D1 agonist: 10; D1 PAM: -1

How did CCC(CO)N=CC1=C(O)CC(c2ccccc2)CC1=O (configuration not stated) do in these assays?
TRHR enhancer: 32*; TRHR ag: 0; D1 antag: 11; D1 agonist: -2; D1 PAM: -3

Results for Cc1cccc(NC(=O)C2CCN(c3nccc(C)n3)CC2)c1 ?
TRHR enhancer: -5; TRHR ag: 0; D1 antag: -35*; D1 agonist: 2; D1 PAM: -9

What do the screens show for `c1ccc(C(c2ccccc2)N2CCN(Cc3nc(-c4cnccn4)no3)CC2)cc1`?
TRHR enhancer: 5; TRHR ag: 0; D1 antag: -16; D1 agonist: 2; D1 PAM: 4

How did COc1ccc(C2(C)NC(=O)N(CC(=O)Nc3cccnc3Cl)C2=O)cc1 (configuration not stated) do in these assays?
TRHR enhancer: -12; TRHR ag: 4; D1 antag: 16; D1 agonist: 17; D1 PAM: -1

How did CCN(CC(=O)Nc1sc2c(c1C#N)CCC(C)C2)Cc1nc2ccccc2c(=O)[nH]1 (configuration not stated) do in these assays?
TRHR enhancer: 7; TRHR ag: 0; D1 antag: -61*; D1 agonist: 3; D1 PAM: -13

Results for O=C(Cn1c(=O)nc(-c2ccccc2)c2cc(Cl)ccc21)Nc1ccc(F)c(Cl)c1 ?
TRHR enhancer: -11; TRHR ag: 2; D1 antag: 1; D1 agonist: 0; D1 PAM: 2

How did COc1ccc(C(=O)NCCn2cc(SCC(=O)Nc3ccc4c(c3)OCCO4)c3ccccc32)cc1 do in these assays?
TRHR enhancer: 0; TRHR ag: -2; D1 antag: -13; D1 agonist: 2; D1 PAM: -5

What do the screens show for `COc1ccc(C(=O)Nc2cccc(NC(=O)c3cccs3)c2)cc1`?
TRHR enhancer: -3; TRHR ag: 0; D1 antag: -31*; D1 agonist: 3; D1 PAM: -5

How did CCOC(=O)N1CCc2c(sc3c2c(=O)n(CCc2ccccc2)c(=O)n3Cc2cc(C)ccc2C)C1 do in these assays?
TRHR enhancer: 1; TRHR ag: 1; D1 antag: -51*; D1 agonist: 2; D1 PAM: -4

What do the screens show for `Cc1ccc2cc(NC(=O)Cc3ccccc3)ccc2n1`?
TRHR enhancer: 3; TRHR ag: 0; D1 antag: -7; D1 agonist: 1; D1 PAM: 2

How did CNc1cc(C)nc(N2CCOCC2)n1 do in these assays?
TRHR enhancer: -1; TRHR ag: 2; D1 antag: -1; D1 agonist: 2; D1 PAM: 1
